Results from publication PMC4336329 (PLoS ONE, 2015).
In all, about 310,000 compounds went through this assay and about 14,000 (4.5%) showed an effect of 50% or more. The effect is printed as a negative number. For the sample, strong results were picked, then their nearest neighbours and some compounds at random.

molecular target: human ether-à-go-go-related gene (hERG) potassium channel (human, UniProt Q12809); assay: primary screen, population patch clamp on CHO cells stably expressing hERG; higher = less effect of the substance
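Further: peak tail current of the secondary pulse compared with the same well before compound.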

Sequence of human ether-à-go-go-related gene (hERG) potassium channel (Q12809 whole entry, looked up): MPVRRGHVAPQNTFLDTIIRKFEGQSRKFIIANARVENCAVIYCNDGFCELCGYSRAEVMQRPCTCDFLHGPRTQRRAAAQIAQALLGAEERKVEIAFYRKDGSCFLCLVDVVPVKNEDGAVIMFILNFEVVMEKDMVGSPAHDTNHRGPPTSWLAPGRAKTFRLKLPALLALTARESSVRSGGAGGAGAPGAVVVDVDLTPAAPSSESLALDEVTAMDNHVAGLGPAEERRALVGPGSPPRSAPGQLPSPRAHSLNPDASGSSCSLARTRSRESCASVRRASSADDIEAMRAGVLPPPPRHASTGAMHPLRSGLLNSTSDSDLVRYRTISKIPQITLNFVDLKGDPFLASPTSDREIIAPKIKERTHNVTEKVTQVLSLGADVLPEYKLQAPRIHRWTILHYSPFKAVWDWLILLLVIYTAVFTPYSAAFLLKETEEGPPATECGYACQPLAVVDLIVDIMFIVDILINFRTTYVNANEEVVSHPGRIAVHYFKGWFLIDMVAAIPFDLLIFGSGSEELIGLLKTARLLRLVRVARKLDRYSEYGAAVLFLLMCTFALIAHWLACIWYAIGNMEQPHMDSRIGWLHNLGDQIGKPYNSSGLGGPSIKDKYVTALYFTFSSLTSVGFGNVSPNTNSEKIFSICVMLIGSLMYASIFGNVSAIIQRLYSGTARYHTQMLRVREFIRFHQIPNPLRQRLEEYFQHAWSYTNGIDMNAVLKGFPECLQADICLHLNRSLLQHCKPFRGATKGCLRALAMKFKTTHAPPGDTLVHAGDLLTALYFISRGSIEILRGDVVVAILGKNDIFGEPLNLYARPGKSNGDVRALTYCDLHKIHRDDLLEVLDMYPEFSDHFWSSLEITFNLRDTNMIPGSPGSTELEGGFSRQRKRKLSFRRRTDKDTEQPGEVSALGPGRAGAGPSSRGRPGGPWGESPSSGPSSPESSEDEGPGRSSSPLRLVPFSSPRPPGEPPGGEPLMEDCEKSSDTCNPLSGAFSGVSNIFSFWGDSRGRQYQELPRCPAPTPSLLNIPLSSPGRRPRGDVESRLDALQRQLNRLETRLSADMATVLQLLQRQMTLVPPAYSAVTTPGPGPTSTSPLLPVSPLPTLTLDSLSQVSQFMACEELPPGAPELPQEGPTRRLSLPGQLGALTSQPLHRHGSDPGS

SMILES	hERG current change (%, negative = inhibition) at 10uM [%]
O=C(CSc1nncn1-c1ccccc1)Nc1ccccc1	-0.536
OCCC1CN(Cc2cccn2-c2cccnc2)CCN1Cc1ccccc1 (centres unmarked)	-42.4
c1ccc(-c2cn(C[C@H]3CC[C@@H]([C@@H]4CC[C@H](Cn5cc(-c6ccccn6)nn5)O4)O3)nn2)nc1	-6.73
CSc1cccc(CN2CCC(CO)(Cc3ccccc3)CC2)c1	-44.8
COc1ccc(C(=O)NC2CCCN(Cc3ccc(Cl)cc3)C2)c(OC)c1 (centres unmarked)	-79.5
COc1ccc(C2/C(=C(/O)c3ccccc3)C(=O)C(=O)N2c2ncccn2)cc1OC (centres unmarked)	7.54
C1CCC(C(CC2CCCCN2)C2CCCCC2)CC1.O=C(O)/C=C\C(=O)O (centres unmarked)	-22.6
O=C(/C=C/c1cccc([N+](=O)[O-])c1)Nn1c(-c2ccccc2F)nc2ccccc2c1=O	-23.1
Cc1ccc(SCC2=NNC(=O)C2)cc1	-3.78
CN1c2ccccc2Oc2nnc(N3CCN(Cc4ccccc4)CC3)cc21	-78
Cc1cc(C)c(OCC(=O)NCC(c2ccco2)N2CCCCC2)c(C)c1 (centres unmarked)	-52.1
COc1cccc(CNc2nc(SC)ncc2CO)c1	14.5
O=S(=O)(NCC(c1ccc2c(c1)OCO2)N1CCOCC1)c1ccc(Br)cc1 (centres unmarked)	-16
COc1ccccc1N1CCN(CC(=O)Nc2ccc(C)c(F)c2)CC1	-23.1
O=C(/C=C/c1ccc(O)c(O)c1)NC(=O)c1ccccc1O	6.74
O=C(NNS(=O)(=O)c1ccc(F)cc1)c1ccc(O)cc1	9.17
O=[N+]([O-])c1ccc(N2CCC(=NOCc3ccc(Cl)cc3)CC2)cc1	-54.5
CCOC(=O)C(CC)Sc1ncnc2nc[nH]c12 (centres unmarked)	-12.4
CCOC(=O)C1(Cc2cccc(OC)c2)CCN(Cc2cccn2-c2ccccn2)CC1	-74.8
CCOC(=O)c1oc2ccccc2c1NC(=O)COC	-12.2
COc1ccccc1Nc1c2c(nc3ccccc13)CCC2	-45.6
COc1cccc(SCc2noc(C(=O)NCC3CC3)c2C(=O)NCC2CC2)c1	-43.5
O=S(=O)(Nc1cccnc1)c1cc(Cl)ccc1Cl	9.51
CCOc1ccc(N(CC(=O)NC2CCCCC2)C(=O)CCCC(=O)Nc2ccccn2)cc1	-0.443
O=C(c1cc(Br)ccc1OC(F)F)N1CCN2CCCC2C1 (centres unmarked)	-4.15
COc1ccc(C(=O)OC2CCCCC2CN(C)C)cc1.Cl (centres unmarked)	14.1
COC(=O)C1=C(N)Oc2cc(N(C)C)ccc2C1c1ccccc1OC (centres unmarked)	-84.3

SMILES	hERG current change (%, negative = inhibition) at 10uM [%]
O=C(N/N=C/c1ccncc1)c1cccc([N+](=O)[O-])c1	-5.83
C(=N\Nc1nc(-c2ccccc2)cs1)/c1cccnc1	-59.5
O=C(Nc1cccc(/C=C/c2ccccn2)c1)c1ccc(-n2cncn2)c([N+](=O)[O-])c1	-24.9
CCCOc1ccc(C(=O)ON=C2CCN(C)CC2)cc1.Cl	-9.07
C#CCOCCOCCOCCNc1nc(N2CCN(C(=O)[C@H](CCC(=O)O)n3cc(C(N)CO)nn3)CC2)nc(N2CCN(C(=O)[C@H](Cc3ccc(O)cc3)n3cc(C(N)[C@H](C)CC)nn3)CC2)n1.Cl (some centres unmarked)	9.89
Cc1c(NS(=O)(=O)c2cccc(C(=O)Nc3ccccc3)c2)c(=O)n(-c2ccccc2)n1C	-11
O=C(Nc1ccc(F)c([N+](=O)[O-])c1)C1CC(=O)N(Cc2ccccc2)C1 (centres unmarked)	-34.4
COCCCN(C(=O)c1ccco1)c1nc(-c2ccc(OC)cc2)cs1	1.81
CN1CCc2nc3sc(C#N)c(N)c3c(-c3cccs3)c2C1	-56.8
Br.COc1ccc(Nc2nc(-c3sc(NC(C)=O)nc3C)cs2)cc1	3.32
Cc1cc(C)cc(-n2c(C)cc(/C=C3\C(=N)N4N=C(CC(C)C)SC4=NC3=O)c2C)c1	5.86
COC(=O)c1ccccc1NC(=O)NC1CCN(Cc2ccccc2)CC1	-31.1
CNC(=O)C(=O)NCCN1CCN(C(=O)c2ccc([N+](=O)[O-])cc2)CC1	-39.6
O=C(COc1ccccc1)Nc1ccc2oc(=O)ccc2c1	4.76
Cc1ccc(CN2C3CCCC2CC(NC(=O)Nc2cccc(F)c2)C3)cc1 (centres unmarked)	-85.7
NC(N)=Nc1ccc2[nH]c3c(c2c1)C[C@@]1(O)[C@H]2Cc4ccc(O)c5c4[C@@]1(CCN2CC1CC1)[C@H]3O5.O=C(O)C(F)(F)F	6.85
Cc1cccc(CC(=O)N2CCC(N3CCC(C(=O)N4CCOCC4)CC3)CC2)c1	0.701
COc1ccc(C(=O)Nc2c(N)nc(SCC(=O)N3CCCCCC3)[nH]c2=O)cc1OC	0.918
C/C(=N\NC(=O)c1cccc(Br)c1)c1ccc(Br)cc1	16
Cc1ccccc1NC(=O)NC1CCCCCCC1	8.64
O=C(NCCc1ccc(Cl)cc1)C1CCN(S(=O)(=O)N2CCCCC2)CC1	-5.98
CCCc1cc(=O)oc2c(C)c(OCC(=O)NCCN3CCOCC3)ccc12	-31.6
O=C(CSc1nnc(NC(=O)c2cccc(Cl)c2)s1)NCC1CCCO1 (centres unmarked)	20
CCOC(=O)c1sc2nc(C)nc(Nc3ccc(OC)cc3)c2c1C	24.1
CCCCCOc1ccc(CSC(=N)N)cc1[N+](=O)[O-].Cl	-56.7
COc1ccccc1C(=O)N1CCN(Cc2nc(CC3CC3)no2)CC1	9.93
Cc1cccc(C2=NOC(=O)/C2=C\c2ccccc2F)c1	9.48

SMILES	hERG current change (%, negative = inhibition) at 10uM [%]
CCOc1ccc(C2/C(=C(\O)c3ccc4c(c3)OCCO4)C(=O)C(=O)N2CCCN2CCOCC2)cc1OC (centres unmarked)	3.69
O=C(Nc1ccccc1)NC1CCN(Cc2nnnn2C2CCCCC2)CC1	-29.2
COc1ccc(N2CCN(c3c(S(=O)(=O)c4ccccc4)cnc4ccc(OC)cc34)CC2)cc1	-17.7
O=C(C1CCCN1S(=O)(=O)c1cccc2cccnc12)N1CCc2ccccc2C1 (centres unmarked)	-57.5
COCC1CCN(C(=O)c2cc(COc3ccccc3SC)on2)C1 (centres unmarked)	-33.9
COc1ccc(-c2ccc(=O)n(Cc3ccccc3)n2)cc1	-5.74
Cc1cc(OCC(=O)Nc2c(C)n(C)n(-c3ccccc3)c2=O)ccc1[N+](=O)[O-]	-23.5
Cc1nn(C)cc1[C@@H]1C[C@H]2CN(Cc3cccc(Cl)c3)C(=O)[C@]23CCCN13	-36.8
N#Cc1c(NC(=O)c2nc3ncccn3n2)sc2c1CCCCC2	2.44
O=C(Nc1ccnn1C1CCN(CCCc2ccccc2)CC1)c1ccccc1Cl	-82.2
O=C(O)Cn1c(=O)n(Cc2ccccc2)c2ccccc21	23.4
O=C(Nc1ccc2nc3n(c(=O)c2c1)CCCC3)c1cccc(F)c1	-43.9
Cc1cc(=O)oc2cc(OCC(=O)N3CCN(c4ccccc4)CC3)ccc12	-36.6
Cc1ccc(S(=O)(=O)N2CCN(C(=O)Cc3ccccc3)CC2)cc1C	-2.97
CCCNC(=O)/C=C/c1ccc(S(=O)(=O)Nc2ccccc2OC)cc1	-1.75
Cc1cc(C)cc(N(CC(=O)N/N=C/c2ccncc2)S(=O)(=O)c2ccccc2)c1	-76.9
Cc1ccccc1OCc1nnc(SCC(=O)O)n1-c1ccccc1	14.4
Cc1sc2ncnc(N3CCC(C(=O)NNC(=O)c4ccc(Cl)cc4)CC3)c2c1C	-11.2
CCCCc1nc(S(=O)(=O)c2ccc(Cl)cc2)c(N2CCOCC2)o1	-69.6
CC(C)(C)c1nnc(NS(C)(=O)=O)s1	8.21
CC(C)c1ccc(NC(=S)NN(c2ccccc2)c2ccccc2)cc1	12.7
O=C(NCCc1c[nH]c2ccccc12)/C(=C/c1cccnc1)NC(=O)c1ccco1	-64.7
Cc1cc(C(=O)OCC(=O)N2CCCC2)c2ccccc2n1	-9.04
CCN(CC(=O)Nc1c(F)cccc1F)C(=O)c1n[nH]c2ccccc12	10.4
O=C1CC(NS(=O)(=O)c2cccs2)CN1c1cccc(F)c1 (centres unmarked)	-6.29
Cl.O=C(c1cc2c(s1)CCCC2)N1CCN(Cc2ccc3c(c2)OCO3)CC1	-54.2
